# MsrA inhibitor – bovine MsrA enzyme inhibitors, primary screen, biochemical, absorbance, HTS. purified bovine MsrA, absorbance read-out. inhibition, % at 15.5 µM. hit rate 0.75% among 360,000; in the data active = inhibition above about 4.5%;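 also: 0% = vehicle wells with enzyme and 100% = reference inhibitor wells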
# bovine MsrA act – bovine MsrA enzyme activators, primary screen, biochemical, absorbance, HTS; Methionine sulfoxide reductase A (Bos taurus); purified bovine MsrA, absorbance read-out; activation, % at 10.6 µM; hit rate 0.3% among 360,000; AID 602163, 2012; in the data active = activation above about 7.5%;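 also: 0% = vehicle and 100% = reference activator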
# PLCg1 inh – PLC-gamma1 enzyme inhibitors, primary screen, biochemical, fluorescence, purified enzyme | 1-phosphatidylinositol 4,5-bisphosphate phosphodiesterase gamma-1 (Homo sapiens), P19174 | fluorogenic substrate | inhibition, % at 12.2 µM | hit rate 0.84% among 370,000 | AID 720700, 2013
# Target sequence (P19174 whole entry, looked up): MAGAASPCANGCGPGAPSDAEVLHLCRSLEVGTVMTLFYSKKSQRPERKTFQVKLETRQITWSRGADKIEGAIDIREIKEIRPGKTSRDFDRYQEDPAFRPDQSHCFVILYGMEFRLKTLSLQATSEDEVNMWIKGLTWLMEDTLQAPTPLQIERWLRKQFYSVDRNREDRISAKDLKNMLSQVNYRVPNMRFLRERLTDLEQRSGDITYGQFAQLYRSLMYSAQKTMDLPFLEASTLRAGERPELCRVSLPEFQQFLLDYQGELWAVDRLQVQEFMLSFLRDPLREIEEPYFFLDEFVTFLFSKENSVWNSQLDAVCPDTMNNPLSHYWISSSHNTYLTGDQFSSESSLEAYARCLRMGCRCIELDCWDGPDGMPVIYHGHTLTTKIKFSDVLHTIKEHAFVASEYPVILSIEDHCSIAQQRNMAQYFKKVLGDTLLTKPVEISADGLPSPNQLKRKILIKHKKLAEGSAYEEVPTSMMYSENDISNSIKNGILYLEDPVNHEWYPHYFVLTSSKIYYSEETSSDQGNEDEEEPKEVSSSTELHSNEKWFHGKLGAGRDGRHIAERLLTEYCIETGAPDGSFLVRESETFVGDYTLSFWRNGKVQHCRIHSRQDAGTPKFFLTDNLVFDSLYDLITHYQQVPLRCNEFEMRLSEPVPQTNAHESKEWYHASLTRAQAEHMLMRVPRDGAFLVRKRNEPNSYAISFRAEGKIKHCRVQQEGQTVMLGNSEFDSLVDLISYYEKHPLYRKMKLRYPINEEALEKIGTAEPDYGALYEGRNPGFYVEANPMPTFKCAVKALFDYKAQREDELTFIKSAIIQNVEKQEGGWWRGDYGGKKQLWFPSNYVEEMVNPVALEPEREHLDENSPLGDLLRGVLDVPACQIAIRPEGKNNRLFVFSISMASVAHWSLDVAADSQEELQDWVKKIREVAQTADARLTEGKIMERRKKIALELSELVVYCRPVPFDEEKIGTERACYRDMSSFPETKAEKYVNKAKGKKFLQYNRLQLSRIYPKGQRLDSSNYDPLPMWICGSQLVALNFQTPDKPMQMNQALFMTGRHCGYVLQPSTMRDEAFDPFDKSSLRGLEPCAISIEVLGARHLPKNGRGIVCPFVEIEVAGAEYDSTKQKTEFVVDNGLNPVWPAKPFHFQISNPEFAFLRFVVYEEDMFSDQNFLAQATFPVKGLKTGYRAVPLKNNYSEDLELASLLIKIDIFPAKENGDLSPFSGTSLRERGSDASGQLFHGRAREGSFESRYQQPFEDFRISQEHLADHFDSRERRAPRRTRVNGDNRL
# PLC-beta3 inh – human PLC-beta3 inhibitors, primary screen, biochemical, fluorescence; 1-phosphatidylinositol 4,5-bisphosphate phosphodiesterase beta-3 (Homo sapiens), Q01970; Purified PLC-beta3, fluorogenic substrate; inhibition, % at 12.2 µM; hit rate 0.18% among 370,000; AID 720704, 2013; in the data active = inhibition above about 11%;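 also: 0% = median of compound wells on plate and 100% = full blocker control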
# PLCgamma1 ctr – PLC-gamma1 enzyme inhibitors, counter-screen for PLC-beta3 inhibitor project, biochemical, fluorescence; shares compounds with PLCg1 inh; purified PLC-gamma1, fluorogenic substrate; inhibition, % at 12.3 µM; hit rate 3.1% among 3,300
# PLCb3 confirm – PLC-beta3 inhibitor confirmation, biochemical, fluorescence, purified enzyme; fluorogenic substrate fluorescence; hit rate 1% among 3,300; shares compounds with PLCg1 inh; inhibition, % at 12.3 µM; AID 743261, 2014; in the data active = inhibition above about 11%
# * hit, by the source's call; i = inactive; · = not tested or not shown. An excerpt weighted towards active compounds, which were near 1.9% of everything screened. Rule as the data show it, unless noted: active = inhibition above about 9.5%; inactive = the rest.
SMILES,MsrA inhibitor,bovine MsrA act,PLCg1 inh,PLC-beta3 inh,PLCgamma1 ctr,PLCb3 confirm
O=C(NCc1ccccc1)c1onc(CSc2ccc(F)c(F)c2)c1C(=O)NCc1ccccc1,0,-2,2,11*,1,-1
CCN(CC)C(=O)CSc1nc2ccccc2c(=O)n1-c1cccc(OC)c1,1,-2,10*,4,-8,-3
Cc1cc(C(=O)NC(=S)Nc2cccc(C(=O)O)c2C)ccc1[N+](=O)[O-],2,0,9.8*,5,4,1
COc1ccc(CNS(=O)(=O)c2ccc(S(=O)(=O)N3CCCCC3)cc2)cc1,0,-3,11*,5,-4,-1
COc1cccc(C(c2c(C)[nH]n(-c3ccccc3)c2=O)c2c(C)[nH]n(-c3ccccc3)c2=O)c1OC,0,-7,18*,7,-6,-4
COc1ccccc1-c1cccc2[nH]c3c(c12)CCN1C(=O)[C@H]2[C@H](C)ON(C)[C@H]2C[C@@H]31,0,·,-439,i,·,·
Cc1ccccc1C(=O)N[C@@H](Cc1cccnc1)C(=O)N1CCC[C@H]1C(=O)NCCc1ccccc1Cl,1,·,-1,-1,·,·
O=C(NCc1cccc(C(F)(F)F)c1)C1CC2Cn3c(nc4ccccc43)C2N1Cc1ccccc1 (stereo unspecified),1,-3,6,12*,-5,-1
Cc1n[nH]c(=S)n1/N=C/c1ccc(-c2ccccc2[N+](=O)[O-])o1,3,-4,-2,-2,·,·
COc1cccc(C(=O)Nc2ccc(-n3nncc3C(C)(C)C)cc2)c1,1,-1,9,12*,-151,4
O=C(NCCCCc1ccccc1)c1ccccc1Cl,0,-3,-2,-2,·,·
O=C(N[C@H](Cc1ccccc1)C(=O)NCC1CCCCC1)[C@H]1O[C@@H](n2ccc(=O)[nH]c2=O)[C@H](O)[C@@H]1O,0,·,5,1,·,·
CC(C)(C)OC(=O)N1CCCC(C(=O)Nc2cccc(C(=O)NCc3ccccc3)c2)C1 (stereo unspecified),1,0,1,-3,·,·
O=C(NCCC1=CCCCC1)c1ccc2c(c1)N(Cc1ccccc1)C(=O)CS2,2,-1,11*,9,-1,-7
C[C@@H]1CCCN1c1cccc2c1S(=O)(=O)N1CC[C@H](C1)O2,·,·,-2,1,·,·
CC(=O)CNc1ccc(S(=O)(=O)N/N=C/c2ccccc2)cc1,1,-8,1,-7,·,·
O=C(CC1SCCNC1=O)Nc1cc(Cl)cc(Cl)c1 (stereo unspecified),2,-5,3,12*,2,-3
Cc1ccc2nc(SC(C(=O)Nc3ccc(F)cc3)c3ccccc3)[nH]c2c1 (stereo unspecified),1,-2,13*,6,-2,-8
CCC(NC(=O)CN1CCN(c2cccc(OC)c2)CC1)c1ccccc1 (stereo unspecified),·,·,0,-1,·,·
COCCN(Cc1ccc(C)cc1)C(=O)[C@H]1O[C@@H](n2cnc(C(N)=O)n2)[C@H](O)[C@@H]1O,1,·,0,2,·,·
Cc1cccc(NC2=C(Cl)C(=O)OC2OC(C)C)c1 (stereo unspecified),2,-5,10*,7,6,1
O=[N+]([O-])c1ccccc1S(=O)(=O)N1CCc2ccccc2C1,1,-5,2,12*,-6,-2
Cc1cccc(OCCCn2c(CO)nc3ccccc32)c1,1,-3,12*,3,-4,-1
c1coc(-c2nnc3sc(Cc4cccs4)nn23)c1,1,-8,20*,-10,-6,-5
CCOc1ccc(C(=O)NCCC2=CCCCC2)cc1OCC,2,-4,11*,5,-5,0
SMILES,MsrA inhibitor,bovine MsrA act,PLCg1 inh,PLC-beta3 inh,PLCgamma1 ctr,PLCb3 confirm
O=C(NCCc1ccc(F)cc1)C(=O)Nc1cc2c3c(c1)CC(=O)N3CCC2,-1,-4,1,-4,·,·
COc1ccc([N+](=O)[O-])cc1NS(=O)(=O)c1cc(C(=O)O)ccc1OC,2,-10,9.5*,-3,-2,-1
CC(C)[C@H](NC(=O)c1cccs1)C(=O)N1CCC[C@H]1C(=O)NCc1ccccc1,0,·,5,7,·,·
COC(=O)C1=C(C)N(Cc2cccc(C(F)(F)F)c2)C(=NCc2ccc(OC)cc2)NC1c1cccc(C(F)(F)F)c1 (stereo unspecified),1,·,1,-1,·,·
O=C(OCc1cn(Cc2ccc(C(F)(F)F)cc2)nn1)N1CCOCC1,·,·,2,-4,·,·
O=C(NCCc1ccccc1Cl)[C@@H]1CCCN1C(=O)[C@@H](NS(=O)(=O)c1ccc(F)cc1F)c1ccccc1,0,·,3,9,·,·
C/C(=N\N=C(/N)SC1CC(=O)N(c2ccc(Cl)cc2)C1=O)c1cccs1 (stereo unspecified),3,-6,9.9*,3,5,6
COC(=O)C1=C(C)N(Cc2ccccc2C(F)(F)F)C(=NCc2ccc3c(c2)OCO3)NC1c1cccc(C(F)(F)F)c1 (stereo unspecified),-1,·,2,3,·,·
O=C(NC(=S)Nc1cccc(Cl)c1N1CCCCC1)c1cccs1,0,-11,1,2,·,·
CC1=CC2=NC(=O)/C(=C\c3ccc(OC(=O)c4ccco4)cc3)C(=N)N2O1,2,-2,9,12*,-2,0
Cc1cc(-n2c(C)cc(C(=O)CSc3nnc4sc5ccccc5n34)c2C)no1,2,0,4,11*,-5,-3
Cc1[nH]nc2c1C(c1cccc(C(F)(F)F)c1)N(Cc1ccccc1)C2=O (stereo unspecified),0,·,-2,-1,·,·
CCSc1nnc(NC(=O)c2cc(C)oc2C)s1,0,-8,11*,3,-6,-3
Cc1ccc(S(=O)(=O)Nc2ccc3c(c2)CCC3)cc1C,0,0,13*,-3,1,0
O=C(Cc1cccs1)N1CCC(c2nc3c(nnn3Cc3ccccc3)c(=O)[nH]2)CC1,-2,-2,10*,12*,7,12*
COc1ccc(S[C@]2(C(=O)N3CCN(c4ncccn4)CC3)CC(=O)N(c3ccccc3)[C@@H]2c2ccc(OC)cc2)cc1,·,·,2,-1,·,·
Cn1c(=O)c2cc(S(=O)(=O)NC(Cc3ccccc3)C(=O)NCc3ccco3)ccc2n(C)c1=O (stereo unspecified),0,0,75*,2,-6,-2
NC(=O)c1cc(S(=O)(=O)NCCc2ccc(Cl)cc2)cs1,1,-2,12*,-6,-6,-5
c1cc2ccn(CC3CC3)c2cc1-c1ccc2ccn(CC3CC3)c2c1,·,·,-112,-165,·,·
COc1cccc2c1[C@H](/C=C/c1ccccc1)[C@@H]([C@H](O)CO)OC2,·,·,1,2,·,·
CCN(C(=O)CSc1nnc(-c2ccccc2Cl)n1N)c1c(N)n(Cc2ccccc2)c(=O)[nH]c1=O,-1,-6,3,-3,·,·
CC1CCCCN1C(=O)c1ccccc1OC1CCN(S(C)(=O)=O)CC1 (stereo unspecified),2,-1,9.5*,3,-6,-7
O=C(NCCCN1CCOCC1)c1ccccc1,0,-2,12*,6,-2,2
CCc1cc2c(nc1CC)CCCN2CCOC,0,·,-305,-398,·,·
COc1ccc(NC(=O)CN2CCC(C)CC2)cc1,1,-5,12*,9,-6,-2
